# D2 PAM-1: human D2 receptor positive allosteric modulation; P14416; AID 624464; DiscoveRx D2 beta-arrestin cells, luminescence, 90 min; 100% = 57 uM dopamine signal; 360,000 compounds, 0.23% hits; potentiation, % (no concentration beside the values); in the data active = potentiation above about 50%; inconclusive = mostly about 30% to 49%
# Target sequence (P14416 whole entry, looked up): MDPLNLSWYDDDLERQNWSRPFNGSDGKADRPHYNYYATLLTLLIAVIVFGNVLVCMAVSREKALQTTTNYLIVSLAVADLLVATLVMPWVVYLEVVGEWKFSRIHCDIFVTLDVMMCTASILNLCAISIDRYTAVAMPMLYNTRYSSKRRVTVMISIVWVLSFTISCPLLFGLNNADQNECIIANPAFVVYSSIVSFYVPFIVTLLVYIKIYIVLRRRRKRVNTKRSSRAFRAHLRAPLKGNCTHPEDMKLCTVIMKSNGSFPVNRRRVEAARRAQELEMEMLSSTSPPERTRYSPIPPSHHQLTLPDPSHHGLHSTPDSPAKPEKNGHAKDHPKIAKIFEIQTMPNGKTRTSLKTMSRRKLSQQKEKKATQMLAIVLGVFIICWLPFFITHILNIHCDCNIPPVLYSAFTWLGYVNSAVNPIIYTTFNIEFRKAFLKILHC
#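 PathHunter D2 cells, attached overnight at 37 deg C, received compound in DMSO plus dopamine at EC20 (50 nM final) for 90 min at 37 deg C. Beta-arrestin recruitment was read as luminescence after 1 h with detection reagent at ambient temperature.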
# D2 PAM-2: D2 dopamine receptor (human) potentiation; HEK293 T-REx D2, calcium flux, EC20 dopamine potentiation; AID 485347; potentiation, % at 10 µM; P14416; 340,000 compounds, 0.34% hits;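 active = potentiation over 3 SD above the plate norm, cut at about 30% in these data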; also: 0% is about no effect
#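 Tetracycline-induced Hek293 Trex D2 cells, force-coupled to calcium, loaded with no-wash calcium dye. Compound added with 180 s kinetic read for agonism, then EC20 dopamine and a further 180 s read for potentiation.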
# D2 antagonist: antagonists of human D2 dopamine receptor; HEK293 TREx D2 cells, calcium flux, dopamine EC80; inhibition, % at 10 µM; 340,000 compounds, 2% hits; in the data active = inhibition above about 30%; inactive = below that, where a call was filed; also: 0% is about no effect
#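 Calcium mobilization kinetics were recorded at 1 s intervals in tetracycline-induced HEK293 T-REx D2 cells, first for 180 s after compound addition and then 180 s after EC80 dopamine.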
# D2 ag-1: D2 dopamine receptor (human) agonism. P14416. HEK293 T-REx D2 cells, calcium flux agonist mode. activation, % at 2 µM. 340,000 compounds, 0.53% hits. AID 485358;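 active = activation over 3 SD above normal in the single-dose calcium agonist read, cut at about 30% in these data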; also: 0% is about no effect
#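 In this primary screen, compounds producing a positive calcium signal within 180 s of addition to tetracycline-induced, force-coupled HEK293 Trex D2 cells are flagged; cells are dye-loaded with a no-wash calcium kit beforehand.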
# D2 ag-2: activates the human D2 dopamine receptor | P14416 | 360,000 compounds, 0.084% hits | activation, % (test concentration not listed) | AID 624465 | DiscoveRx PathHunter D2 beta-arrestin, luminescence, 90 min; 100% = 57 uM dopamine signal; in the data active = activation above about 40%; inconclusive = between about 15% and that limit
#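 DiscoveRx PathHunter D2 beta-arrestin cells (2,100/well) attached overnight, then compound-stimulated 90 min at 37 C in HBSS/10 mM HEPES/0.1% Tween-20 buffer; beta-galactosidase complementation read by luminescence after 1 h at ambient temperature. Dopamine 57 uM final (EC100) as control.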
# LDHA inh: inhibitors of human lactate dehydrogenase A. purified LDHA, NADH/diaphorase-resazurin fluorescence; active compounds read low. activity change, % (values are at about 110 or 230 µM). 480,000 compounds, 0.15% hits; in the data active = activity change below about -30%; inconclusive = mostly about -25% to -30%;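 also: plate controls were DMSO wells for no effect and wells without enzyme for full effect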
#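 Enzyme activity of human lactate dehydrogenase 5 (2 nM; 0.06 mM NADH, 0.2 mM pyruvate, 5 min, RT) is measured via a resazurin/diaphorase fluorescence readout of residual NADH.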
# D3 arrestin ag: confirmation of human D3 dopamine receptor agonists, beta-arrestin | DiscoveRx D3 beta-arrestin cells, luminescence, 90 min | shares compounds with D2 ag-1 | 2,300 compounds, 4% hits | Potency, µM (doses to about 76.9 µM), for the others: at the top dose activation, usual class: activators | AID 720506;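 also: potency is read from the fitted curve at half-maximal effect; 100% = dopamine control response; nearly all actives have a fitted effect of over 70% in size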
# D2 ag-3: D2 receptor agonism, beta-arrestin counterscreen | shares compounds with D2 ag-1 | DiscoveRx PathHunter D2 beta-arrestin, luminescence, 90 min; response scale: percent relative to full dopamine signal | Potency, µM (top dose mostly 76.9 µM), for the others: top-dose activation, actives largely listed as activators | 2,300 compounds, 5.9% hits | AID 720507; also: potency is read from the fitted curve at half-maximal effect; % of control where 0% means no effect; nearly all actives have a fitted effect of over 70% in size
# Starred values were filed as active, the others as inactive; ? = inconclusive; . = no result shown. In the library only some 2.1% were active in any assay of this set; here they are far more common. Unless noted, calls follow the shape of the dose curve; as a rule, active = well fitted activation curve with a large enough effect; inconclusive = small, poorly fitted or top-dose-only effect; inactive = flat fitted curve, though single readings scatter.
SMILES,D2 PAM-1,D2 PAM-2,D2 antagonist,D2 ag-1,D2 ag-2,LDHA inh,D3 arrestin ag,D2 ag-3
CC(=O)c1ccc(OCC(O)CN2CCN(c3ccccn3)CC2)cc1 (stereo not drawn),94*,-20,88*,83*,47*,4,?,4µM*
CCOC(=O)N1CCC(N2CCN(S(=O)(=O)c3ccc(C)cc3)CC2)CC1,-5,-9,-3,0,0,-22,.,.
COC(=O)c1ccc(COc2cccc3c2OC(C)(C)C3)cc1,-2,-7,-11,0,1,-3,.,.
CC(Nc1oc(-c2ccco2)nc1C#N)c1ccccc1 (stereo not drawn),-22,-1,-7,-2,-1,-4,.,.
C/C=C/c1cc(CN2CCN(c3ccccc3)CC2)c(O)c(OC)c1,3,-33,.,.,5,-6,-5%,6%
CCc1ccccc1NC(=S)NC1CC2CCC(C1)N2Cc1ccco1 (stereo not drawn),-24,-11,7,-1,0,-7,.,.
O=C(c1ccc(N2CCOCC2)c([N+](=O)[O-])c1)N1CCN(Cc2ccccc2)CC1,-6,-20,-1,60*,3,-6,-2%,4%
Cc1nc(=O)c(-c2ccccc2)c(C)n1-c1ccc(O)c(C(=O)O)c1,12,-11,20,1,1,.,.,.
C/C=C(\C)CN1CCN(c2ccccc2F)CC1,-9,-11,65*,38*,11,-14,3%,19%
Clc1ccc(CN2CCN(c3ccccc3)CC2)cn1,11,-22,90*,74*,?,-11,?,?
CC(=O)c1cc2c(cc1NC(=O)Cn1c(Nc3cccc(F)c3)nc(C)cc1=O)OCO2,.,.,.,.,.,-24,.,.
Cn1nnnc1Sc1ncnc2scc(-c3cccs3)c12,.,31*,-6,0,.,-7,-1%,-2%
Cn1cnc(C(=O)N2CCN(c3ccccc3)CC2)c1C(=O)N1CCN(c2ccccc2)CC1,-5,5,-3,1,-2,-13,0%,-2%
Cc1[nH]c2ccccc2c1N=Nc1ccc(F)cc1,-6,-13,-4,1,-3,-5,.,.
O=C(NC1(C(F)(F)F)NC(=O)N(c2ccccc2)C1=O)c1cccs1 (stereo not drawn),-12,-6,30,0,-5,-1,9%,-4%
O=[N+]([O-])c1ccccc1S(=O)(=O)N(CC(O)CN1CCCCC1)c1ccccc1 (stereo not drawn),-8,-8,8,0,-4,-5,.,.
CC(=O)CC(=O)N(CCC[N+](C)(C)C)CCC[N+](C)(C)C,.,.,.,.,.,-17,.,.
COc1ccccc1C1CCN(Cc2cccc(C(=O)N3CCC(O)CC3)c2)CC1,-5,-24,75*,75*,0,-8,-4%,6%
N#CCN=C(c1ccccc1)c1ccccc1,-8,-8,20,0,-8,-3,-10%,-3%
COc1ccc(NC(=O)CN(C)C(=O)C2CSC3(C)CCC(=O)N23)cc1 (stereo not drawn),6,0,-10,1,-3,-2,-3%,1%
O=C(CN1CCN(C(=O)c2ccco2)CC1)Nc1ccc2c(c1)OCCO2,11,-18,54*,61*,?,-5,25%,24%
CCOC(=O)c1ccc(NC(=O)CN2CCN(c3ccccc3)CC2)cc1,19,-17,62*,65*,?,1,?,?
O=C(CSc1nnc(-c2ccncc2)n1C1CC1)c1cc2cc(Cl)ccc2o1,.,.,.,.,.,-4,.,.
NC(=O)c1cccc([N+](=O)[O-])c1,-6,10,-11,0,4,-4,.,.
Cc1ccc(-n2ncc3c2CC(C)(C)CC3NC(=O)CN2CCCC2=O)cc1 (stereo not drawn),7,-8,9,0,-1,1,.,.
SMILES,D2 PAM-1,D2 PAM-2,D2 antagonist,D2 ag-1,D2 ag-2,LDHA inh,D3 arrestin ag,D2 ag-3
Cc1ccc(C)n1CCN1CCN(C(=O)c2ccco2)CC1,-29,7,3,25,6,5,4%,9%
CCOc1cccc(-c2c(C(=O)N/N=C(\C)c3cccs3)nnn2-c2nonc2N)c1,2,9,16,18,-5,-2,-4%,-3%
CC(=O)N1CCc2cc(C(=O)CN3CCN(c4ccccn4)CC3)ccc21,24,-29,93*,87*,?,-2,1.6µM*,1.1µM*
O=C(C[n+]1cc(-c2ccccc2)n2c1CCC2)Nc1nc(-c2ccc(F)cc2)cs1,-20,-23,76*,76*,5,-9,24%,?
COc1ccccc1N1CCN(CC(O)COc2ccc(C)c(C)c2)CC1 (stereo not drawn),-20,.,.,.,-2,-7,.,.
COc1ccc(NC(=O)c2cc(-c3ccccc3Cl)on2)cc1,-50,-13,4,1,-5,-13,.,.
CNS(=O)(=O)c1cc(C(=O)OCC(=O)NC2CCCc3ccccc32)ccc1Cl (stereo not drawn),-18,0,6,1,-1,-5,.,.
Cc1cccc(CSc2nnc(COc3ccc(Cl)c(C)c3)n2C)c1,.,.,.,.,.,-5,.,.
O=C(CSc1nncs1)NNC(=O)c1ccco1,-4,-5,0,0,-4,-5,-1%,-1%
COc1ccc2cc(C(=O)C3CCCN(Cc4cnc(N5CCOCC5)s4)C3)ccc2c1 (stereo not drawn),-5,-14,-4,36*,0,1,-9%,0%
CC(C)OCc1cc(CN2CCN(c3ccccc3)CC2)c(O)c2ncccc12,.,10,.,-1,.,5,.,.
COc1cc(/C=N/Nc2nc(C)cc(C)n2)ccc1OC(=O)c1ccco1,-9,9,-2,0,2,-7,.,.
COc1ccc(NC(=O)c2ccc(CN3CCN(c4ccccc4)CC3)cc2)cc1OC,-6,-22,71*,60*,?,2,10%,?
OC(C#Cc1ccccc1)C#CC(O)(c1ccccc1)c1ccccc1 (stereo not drawn),.,.,.,.,.,-4,.,.
N#Cc1ccc(OCCN2CCCc3ccccc32)cc1,.,.,.,.,.,-3,.,.
O=C(O)C(c1c[nH]c2ccc(Cl)cc12)N1CCN(c2nsc3ccccc23)CC1 (stereo not drawn),.,.,.,.,.,13,.,.
O=C(CCNC(=O)c1ccc(Br)cc1)Nc1cccc(S(=O)(=O)N2CCCCCC2)c1,-20,5,-5,0,0,-2,.,.
COc1ccc(CN2CCN(c3ccccn3)CC2)c(OC)c1C,13,.,.,.,13,-12,0%,?
COC(=O)CCC(C)N1CCC(Oc2ccc(C(=O)N3CCCC3)cc2)CC1 (stereo not drawn),-20,-18,9,52*,-4,-7,7%,6%
